Common to all, as to experiment: DAPPL (digital affinity profiling via proximity ligation, sequencing); 10 mM Tris-HCl pH 7.5, 50 mM NaCl, 1 mM DTT, 4% glycerol, room temperature, 30 min; GST-TFs on glutathione beads, 16-mer random dsDNA library, 0.1% formaldehyde crosslink after washing; high values mean tight binding
The target of one experiment is T1, FLI1 (Homo sapiens, UniProt Q01543 1-452).
T1 sequence: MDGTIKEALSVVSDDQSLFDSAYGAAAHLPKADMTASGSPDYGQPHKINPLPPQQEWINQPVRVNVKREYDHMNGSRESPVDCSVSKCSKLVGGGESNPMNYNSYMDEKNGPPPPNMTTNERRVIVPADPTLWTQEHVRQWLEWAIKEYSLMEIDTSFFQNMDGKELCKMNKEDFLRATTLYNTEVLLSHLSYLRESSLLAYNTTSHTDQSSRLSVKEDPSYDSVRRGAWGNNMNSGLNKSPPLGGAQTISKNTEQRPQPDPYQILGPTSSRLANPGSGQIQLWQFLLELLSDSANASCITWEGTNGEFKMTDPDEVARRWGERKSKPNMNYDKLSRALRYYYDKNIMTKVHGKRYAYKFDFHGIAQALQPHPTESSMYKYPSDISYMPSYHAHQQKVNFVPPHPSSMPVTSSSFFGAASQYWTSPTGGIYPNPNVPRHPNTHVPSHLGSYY
Conditions: protein: recombinant; tags: N-terminal GST; dsDNA, one strand shown. An outline of the steps: (§1)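 Human transcription factors were made in yeast as GST fusions, captured on glutathione beads and barcoded with DNA. With a tag-only sample included, the pool was incubated with 200 nmole of a random double-stranded 16-mer DNA library in Tris/NaCl/DTT/glycerol buffer at room temperature for 30 min, then crosslinked with 0.1% formaldehyde after washing, ligated by proximity, amplified and sequenced. For binding signal, each hexamer's read frequency for a factor is divided by its frequency for the tag-only sample.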

For the next experiment, the target named is T2, ELK1 (Homo sapiens, UniProt P19419 1-428).
T2 sequence: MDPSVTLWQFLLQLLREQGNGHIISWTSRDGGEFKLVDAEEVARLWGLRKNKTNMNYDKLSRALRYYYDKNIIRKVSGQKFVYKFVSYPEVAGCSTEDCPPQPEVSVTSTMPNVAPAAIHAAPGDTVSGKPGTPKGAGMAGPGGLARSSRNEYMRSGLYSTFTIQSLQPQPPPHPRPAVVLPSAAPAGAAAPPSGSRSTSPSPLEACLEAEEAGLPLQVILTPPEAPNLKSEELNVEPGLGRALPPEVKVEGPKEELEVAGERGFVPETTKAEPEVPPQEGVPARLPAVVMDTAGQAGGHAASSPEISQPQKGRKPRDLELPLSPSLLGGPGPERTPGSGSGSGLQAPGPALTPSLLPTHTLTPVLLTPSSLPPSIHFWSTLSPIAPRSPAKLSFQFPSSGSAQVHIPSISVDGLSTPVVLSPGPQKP
Conditions: protein: recombinant; tags: N-terminal GST; dsDNA, one strand shown. An outline of the steps: as §1

A further experiment has as its target T3, GABPA (Homo sapiens, UniProt Q06546 1-454).
T3 sequence: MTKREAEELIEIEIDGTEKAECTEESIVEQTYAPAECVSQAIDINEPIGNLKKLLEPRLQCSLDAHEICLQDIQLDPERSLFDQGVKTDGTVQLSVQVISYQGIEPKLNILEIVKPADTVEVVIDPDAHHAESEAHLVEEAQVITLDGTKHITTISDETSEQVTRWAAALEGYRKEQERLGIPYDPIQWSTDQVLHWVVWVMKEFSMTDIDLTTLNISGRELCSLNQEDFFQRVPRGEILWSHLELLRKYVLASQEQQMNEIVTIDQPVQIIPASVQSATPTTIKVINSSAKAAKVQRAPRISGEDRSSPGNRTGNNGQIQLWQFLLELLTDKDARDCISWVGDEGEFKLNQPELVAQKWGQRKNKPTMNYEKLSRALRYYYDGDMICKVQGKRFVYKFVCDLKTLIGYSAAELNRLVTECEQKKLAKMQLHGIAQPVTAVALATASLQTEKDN
As to conditions: protein: recombinant; tags: N-terminal GST; dsDNA, one strand shown. An outline of the steps:
as §1

The target of another experiment is T4, ERG (Homo sapiens, UniProt P11308 1-479).
T4 sequence: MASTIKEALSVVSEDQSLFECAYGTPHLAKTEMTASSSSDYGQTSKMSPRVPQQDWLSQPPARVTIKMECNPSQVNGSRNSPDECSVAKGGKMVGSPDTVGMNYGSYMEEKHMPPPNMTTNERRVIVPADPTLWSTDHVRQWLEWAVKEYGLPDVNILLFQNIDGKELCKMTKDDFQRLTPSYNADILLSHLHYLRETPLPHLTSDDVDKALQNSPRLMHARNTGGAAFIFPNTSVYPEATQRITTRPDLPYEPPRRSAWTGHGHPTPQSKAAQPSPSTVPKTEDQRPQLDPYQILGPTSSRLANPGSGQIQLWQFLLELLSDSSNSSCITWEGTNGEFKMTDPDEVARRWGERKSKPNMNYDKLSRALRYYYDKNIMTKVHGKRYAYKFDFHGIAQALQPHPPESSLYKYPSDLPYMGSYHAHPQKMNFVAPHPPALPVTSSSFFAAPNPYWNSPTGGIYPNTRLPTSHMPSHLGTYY
Conditions: protein: recombinant; tags: N-terminal GST; dsDNA, one strand shown. An outline of the steps:
as §1

Another experiment has as its target ELF1 (Homo sapiens, UniProt P32519 1-619). As to conditions: protein: recombinant; tags: N-terminal GST; dsDNA, one strand shown. An outline of the steps: as §1
The target of a further experiment is T5, EHF (Homo sapiens, UniProt Q9NZC4 1-300).
T5 sequence: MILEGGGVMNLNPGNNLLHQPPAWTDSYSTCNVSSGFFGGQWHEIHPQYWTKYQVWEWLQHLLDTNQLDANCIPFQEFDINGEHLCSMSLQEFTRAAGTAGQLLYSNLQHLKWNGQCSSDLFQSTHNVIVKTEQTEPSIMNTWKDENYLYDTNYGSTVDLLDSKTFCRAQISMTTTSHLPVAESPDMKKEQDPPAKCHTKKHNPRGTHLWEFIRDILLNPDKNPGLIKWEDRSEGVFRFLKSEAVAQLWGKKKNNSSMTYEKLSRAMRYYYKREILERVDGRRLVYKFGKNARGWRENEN
Conditions: protein: recombinant; tags: N-terminal GST; dsDNA, one strand shown. An outline of the steps:
as §1

The target in a further experiment is SPI1 (Homo sapiens, UniProt P17947 1-270). As to conditions: protein: recombinant; tags: N-terminal GST; dsDNA, one strand shown. An outline of the steps: as §1
The next experiment addresses SPIB (Homo sapiens, UniProt Q01892 1-262). As to conditions: protein: recombinant; tags: N-terminal GST; dsDNA, one strand shown. An outline of the steps:
as §1

The next experiment concerns the target T6, ELK3 (Homo sapiens, UniProt P41970 1-407).
T6 sequence: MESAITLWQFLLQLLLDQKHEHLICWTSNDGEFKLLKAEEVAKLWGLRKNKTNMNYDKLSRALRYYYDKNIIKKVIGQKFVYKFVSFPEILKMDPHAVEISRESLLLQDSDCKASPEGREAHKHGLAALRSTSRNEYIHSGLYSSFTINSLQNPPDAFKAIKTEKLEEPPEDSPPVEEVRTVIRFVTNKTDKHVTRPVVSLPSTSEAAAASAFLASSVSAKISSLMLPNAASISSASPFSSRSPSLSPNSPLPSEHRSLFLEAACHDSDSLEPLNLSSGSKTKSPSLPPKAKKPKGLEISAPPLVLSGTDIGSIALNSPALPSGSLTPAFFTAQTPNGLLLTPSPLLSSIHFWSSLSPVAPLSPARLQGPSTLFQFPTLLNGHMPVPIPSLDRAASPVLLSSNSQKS
Conditions: protein: recombinant; tags: N-terminal GST; dsDNA, one strand shown. An outline of the steps: as §1

Another experiment addresses T7, FEV (Homo sapiens, UniProt Q99581 1-238).
T7 sequence: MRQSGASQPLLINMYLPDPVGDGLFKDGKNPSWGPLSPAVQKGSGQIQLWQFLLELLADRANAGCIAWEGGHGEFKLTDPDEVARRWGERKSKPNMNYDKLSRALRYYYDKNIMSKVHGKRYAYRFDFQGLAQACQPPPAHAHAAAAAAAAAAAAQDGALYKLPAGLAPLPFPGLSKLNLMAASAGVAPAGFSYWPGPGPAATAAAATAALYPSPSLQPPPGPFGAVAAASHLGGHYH
As to conditions: protein: recombinant; tags: N-terminal GST; dsDNA, one strand shown. An outline of the steps:
as §1

Another experiment has as its target ETV5 (Homo sapiens, UniProt P41161 1-510). As to conditions: protein: recombinant; tags: N-terminal GST; dsDNA, one strand shown. An outline of the steps:
as §1

The target in another experiment is HSF1 (Homo sapiens, UniProt Q00613 1-529). Conditions: protein: recombinant; tags: N-terminal GST; chain copies: 3; dsDNA, one strand shown. An outline of the steps:
as §1

The target in another experiment is T8, SPIC (Homo sapiens, UniProt Q8N5J4 1-248).
T8 sequence: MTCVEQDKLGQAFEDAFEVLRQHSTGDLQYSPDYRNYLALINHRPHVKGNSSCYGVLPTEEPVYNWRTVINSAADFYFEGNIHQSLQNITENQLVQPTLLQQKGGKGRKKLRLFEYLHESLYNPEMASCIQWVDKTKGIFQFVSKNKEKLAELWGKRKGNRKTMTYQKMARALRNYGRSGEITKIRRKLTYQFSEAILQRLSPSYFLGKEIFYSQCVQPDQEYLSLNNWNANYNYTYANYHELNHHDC
As to conditions: protein: recombinant; tags: N-terminal GST; dsDNA, one strand shown. An outline of the steps: as §1

Another experiment has as its target ELF4 (Homo sapiens, UniProt Q99607 1-663). As to conditions: protein: recombinant; tags: N-terminal GST; dsDNA, one strand shown. An outline of the steps: as §1
The next experiment addresses T9, ELK4 (Homo sapiens, UniProt P28324-2 1-405).
T9 sequence: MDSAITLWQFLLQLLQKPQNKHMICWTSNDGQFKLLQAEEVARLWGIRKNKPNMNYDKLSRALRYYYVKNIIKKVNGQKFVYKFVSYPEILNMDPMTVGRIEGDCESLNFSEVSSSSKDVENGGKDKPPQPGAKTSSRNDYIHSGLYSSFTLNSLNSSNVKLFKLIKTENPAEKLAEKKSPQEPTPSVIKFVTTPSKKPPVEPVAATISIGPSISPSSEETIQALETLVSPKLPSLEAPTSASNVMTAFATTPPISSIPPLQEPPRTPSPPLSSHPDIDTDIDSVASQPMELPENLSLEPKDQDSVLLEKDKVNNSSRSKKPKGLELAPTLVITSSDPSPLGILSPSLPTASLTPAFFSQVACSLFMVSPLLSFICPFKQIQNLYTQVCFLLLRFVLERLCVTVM
Conditions: protein: recombinant; tags: N-terminal GST; dsDNA, one strand shown. An outline of the steps: as §1

The target of the next experiment is T10, ETV2 (Homo sapiens, UniProt O00321 1-342).
T10 sequence: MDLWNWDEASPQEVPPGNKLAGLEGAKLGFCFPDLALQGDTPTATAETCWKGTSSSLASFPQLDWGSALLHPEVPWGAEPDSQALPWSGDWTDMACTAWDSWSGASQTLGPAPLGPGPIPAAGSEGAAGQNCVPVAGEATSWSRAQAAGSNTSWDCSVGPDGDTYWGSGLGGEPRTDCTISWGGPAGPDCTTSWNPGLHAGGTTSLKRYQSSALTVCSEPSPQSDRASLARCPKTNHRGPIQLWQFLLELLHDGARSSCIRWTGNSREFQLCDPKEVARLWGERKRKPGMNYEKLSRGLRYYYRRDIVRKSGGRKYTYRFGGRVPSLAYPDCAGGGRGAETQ
Conditions: protein: recombinant; tags: N-terminal GST; dsDNA, one strand shown. An outline of the steps: as §1

For another experiment, the target named is T11, ELF3 (Homo sapiens, UniProt P78545 1-371).
T11 sequence: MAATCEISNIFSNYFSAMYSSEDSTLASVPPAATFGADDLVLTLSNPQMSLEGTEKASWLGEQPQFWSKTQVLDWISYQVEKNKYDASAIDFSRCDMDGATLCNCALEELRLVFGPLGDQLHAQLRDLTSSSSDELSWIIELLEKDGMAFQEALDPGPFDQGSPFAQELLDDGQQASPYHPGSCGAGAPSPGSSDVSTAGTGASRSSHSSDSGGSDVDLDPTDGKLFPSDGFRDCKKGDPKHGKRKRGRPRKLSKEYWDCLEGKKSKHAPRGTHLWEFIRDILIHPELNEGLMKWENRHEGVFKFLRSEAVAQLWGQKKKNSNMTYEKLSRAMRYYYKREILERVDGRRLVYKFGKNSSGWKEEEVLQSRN
Conditions: protein: recombinant; tags: N-terminal GST; dsDNA, one strand shown. An outline of the steps: as §1

The target of a further experiment is ETV1 (Homo sapiens, UniProt P50549 1-477). Conditions: protein: recombinant; tags: N-terminal GST; dsDNA, one strand shown. An outline of the steps: as §1
ETV1, sequence (P50549 whole entry): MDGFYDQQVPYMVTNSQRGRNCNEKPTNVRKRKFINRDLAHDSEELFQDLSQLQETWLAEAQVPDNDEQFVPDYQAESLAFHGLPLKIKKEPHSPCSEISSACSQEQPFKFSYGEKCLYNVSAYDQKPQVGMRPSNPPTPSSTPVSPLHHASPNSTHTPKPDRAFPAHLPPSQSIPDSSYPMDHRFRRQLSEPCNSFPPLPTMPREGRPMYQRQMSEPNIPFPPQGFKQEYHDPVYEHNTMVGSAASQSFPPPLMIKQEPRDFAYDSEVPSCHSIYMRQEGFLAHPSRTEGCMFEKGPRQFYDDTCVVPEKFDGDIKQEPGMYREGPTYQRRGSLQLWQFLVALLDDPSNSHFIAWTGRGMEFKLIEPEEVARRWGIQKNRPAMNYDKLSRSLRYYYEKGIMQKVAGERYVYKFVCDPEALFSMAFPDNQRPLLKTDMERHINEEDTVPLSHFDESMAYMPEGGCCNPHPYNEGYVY

ELF4, sequence (Q99607 whole entry): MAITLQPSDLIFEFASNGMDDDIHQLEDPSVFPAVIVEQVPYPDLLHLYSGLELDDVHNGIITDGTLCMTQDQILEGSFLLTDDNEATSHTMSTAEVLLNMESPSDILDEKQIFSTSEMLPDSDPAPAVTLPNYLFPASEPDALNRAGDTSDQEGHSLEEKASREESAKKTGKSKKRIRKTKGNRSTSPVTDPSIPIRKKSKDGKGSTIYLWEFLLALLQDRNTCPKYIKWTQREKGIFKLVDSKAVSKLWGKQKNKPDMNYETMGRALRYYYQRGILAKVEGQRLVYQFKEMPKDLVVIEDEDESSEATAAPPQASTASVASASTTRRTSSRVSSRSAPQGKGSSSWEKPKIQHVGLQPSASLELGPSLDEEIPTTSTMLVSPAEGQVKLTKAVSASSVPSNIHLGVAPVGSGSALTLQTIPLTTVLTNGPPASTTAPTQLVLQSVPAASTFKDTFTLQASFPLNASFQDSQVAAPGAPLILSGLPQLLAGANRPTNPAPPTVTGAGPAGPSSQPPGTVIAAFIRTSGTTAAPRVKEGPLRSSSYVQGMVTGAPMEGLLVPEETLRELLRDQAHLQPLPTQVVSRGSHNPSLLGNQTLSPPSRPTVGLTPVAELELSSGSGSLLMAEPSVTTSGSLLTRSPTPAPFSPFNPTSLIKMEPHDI
HSF1, sequence (Q00613 whole entry): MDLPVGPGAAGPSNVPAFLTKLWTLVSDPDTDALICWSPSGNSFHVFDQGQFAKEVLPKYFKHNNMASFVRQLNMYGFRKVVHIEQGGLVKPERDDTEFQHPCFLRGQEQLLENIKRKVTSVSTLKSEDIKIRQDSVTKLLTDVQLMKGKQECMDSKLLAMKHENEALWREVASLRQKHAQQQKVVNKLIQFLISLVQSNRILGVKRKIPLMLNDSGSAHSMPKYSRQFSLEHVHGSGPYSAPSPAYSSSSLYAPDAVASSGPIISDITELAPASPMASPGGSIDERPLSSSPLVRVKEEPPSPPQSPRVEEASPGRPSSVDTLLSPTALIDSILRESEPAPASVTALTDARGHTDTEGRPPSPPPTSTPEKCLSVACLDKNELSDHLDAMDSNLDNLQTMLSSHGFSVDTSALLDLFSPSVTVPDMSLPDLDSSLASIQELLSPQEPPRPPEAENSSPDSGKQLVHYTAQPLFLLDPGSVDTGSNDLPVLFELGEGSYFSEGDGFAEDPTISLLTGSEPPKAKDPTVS
ELF1, sequence (P32519 whole entry): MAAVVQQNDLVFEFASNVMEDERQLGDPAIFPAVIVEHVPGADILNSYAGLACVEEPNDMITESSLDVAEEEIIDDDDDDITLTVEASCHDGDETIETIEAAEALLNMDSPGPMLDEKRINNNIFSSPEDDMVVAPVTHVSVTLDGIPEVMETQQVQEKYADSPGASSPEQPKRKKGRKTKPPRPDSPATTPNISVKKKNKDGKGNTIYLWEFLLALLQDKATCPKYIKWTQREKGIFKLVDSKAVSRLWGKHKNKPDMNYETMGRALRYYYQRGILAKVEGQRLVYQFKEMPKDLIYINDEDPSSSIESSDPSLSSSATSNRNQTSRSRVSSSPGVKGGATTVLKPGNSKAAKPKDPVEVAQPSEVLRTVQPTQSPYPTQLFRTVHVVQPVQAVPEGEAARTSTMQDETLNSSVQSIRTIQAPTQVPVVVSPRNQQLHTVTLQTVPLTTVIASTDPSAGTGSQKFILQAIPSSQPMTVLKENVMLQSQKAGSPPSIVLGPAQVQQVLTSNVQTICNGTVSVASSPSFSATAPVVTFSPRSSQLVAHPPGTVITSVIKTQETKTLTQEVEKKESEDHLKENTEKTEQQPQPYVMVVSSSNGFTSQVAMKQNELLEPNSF
SPIB, sequence (Q01892 whole entry): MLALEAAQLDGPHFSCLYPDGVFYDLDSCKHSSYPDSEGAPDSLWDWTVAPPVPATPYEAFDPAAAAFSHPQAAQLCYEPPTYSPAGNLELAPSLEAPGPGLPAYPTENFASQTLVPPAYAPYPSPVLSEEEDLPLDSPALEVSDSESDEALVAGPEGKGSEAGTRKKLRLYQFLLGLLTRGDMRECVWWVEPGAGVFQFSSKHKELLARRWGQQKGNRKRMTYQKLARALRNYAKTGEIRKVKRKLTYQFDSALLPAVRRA
ETV5, sequence (P41161 whole entry): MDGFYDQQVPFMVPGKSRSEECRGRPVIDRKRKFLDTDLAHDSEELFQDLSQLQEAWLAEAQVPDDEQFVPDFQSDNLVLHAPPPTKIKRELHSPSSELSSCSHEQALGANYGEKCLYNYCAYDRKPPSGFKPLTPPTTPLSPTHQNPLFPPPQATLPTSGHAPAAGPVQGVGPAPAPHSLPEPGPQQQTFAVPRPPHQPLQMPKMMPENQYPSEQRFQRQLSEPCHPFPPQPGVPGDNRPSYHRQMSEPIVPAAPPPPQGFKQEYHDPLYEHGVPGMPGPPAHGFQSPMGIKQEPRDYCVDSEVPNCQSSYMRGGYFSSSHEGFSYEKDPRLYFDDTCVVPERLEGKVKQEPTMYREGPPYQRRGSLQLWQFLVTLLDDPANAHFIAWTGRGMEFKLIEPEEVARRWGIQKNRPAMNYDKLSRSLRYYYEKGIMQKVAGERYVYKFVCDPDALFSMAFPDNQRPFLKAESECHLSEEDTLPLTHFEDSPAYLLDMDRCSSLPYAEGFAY

In the case of AGGAAA, the binding signal is 1.32 fold enrichment (6-mer frequency, TF over GST control) with FLI1; 1.28 fold enrichment (6-mer frequency, TF over GST control) with ELK1; 1.31 fold enrichment (6-mer frequency, TF over GST control) with GABPA; 1.62 fold enrichment (6-mer frequency, TF over GST control) with ERG; 1.27 fold enrichment (6-mer frequency, TF over GST control) with ELF1; 1.63 fold enrichment (6-mer frequency, TF over GST control) with EHF. Moreover, the binding signal with SPI1 is 1.43 fold enrichment (6-mer frequency, TF over GST control); in the experiment with SPIB, 1.49 fold enrichment (6-mer frequency, TF over GST control); with ELK3 it was 1.34 fold enrichment (6-mer frequency, TF over GST control); in the experiment with FEV, 1.5 fold enrichment (6-mer frequency, TF over GST control); with ETV5, 1.52 fold enrichment (6-mer frequency, TF over GST control); in the experiment with HSF1, 1.15 fold enrichment (6-mer frequency, TF over GST control). In addition, the binding signal with SPIC is 1.42 fold enrichment (6-mer frequency, TF over GST control); with ELF4, 1.35 fold enrichment (6-mer frequency, TF over GST control); in the experiment with ELK4 it was 1.2 fold enrichment (6-mer frequency, TF over GST control); with ETV2, 1.41 fold enrichment (6-mer frequency, TF over GST control); with ELF3 it was 1.72 fold enrichment (6-mer frequency, TF over GST control); with ETV1 it was 1.46 fold enrichment (6-mer frequency, TF over GST control).
